Molecular target: SRC
Assay: pooled miR-30 sensor sort-seq; sequence = guide strand
Conditions: shRNA
Note: reference of the scale not given here.

| Sequence | sensor-assay potency score (higher = more potent) |
| --- | --- |
| TTTCGTGGTCTCACTTTCTCGC | 0.127 |
| TGTGTTGTTGACAATCTGGAGC | -0.666 |
| TCTGTGTTGTTGACAATCTGGA | 0.0722 |
| TCATTGTCTTCAATGAGCCGAG | -0.463 |
| TGTCTGTCCTGTGCTGAGCGAG | -1.15 |
| TGAAACCACAGCATACAACTGC | 0.358 |
| TAGACTCATAGTCATAGAGGGC | -1.02 |

Molecular target: SREBF2
Assay: as above
Conditions: shRNA

| Sequence | sensor-assay potency score (higher = more potent) |
| --- | --- |
| TTTATGATTGACCTGCTGCAAG | -1.02 |
| TCGAATGACAGGACACTGCGGC | -0.313 |
| TTTGATGTAATCAATGGCCTTC | 0.209 |
| TTGATTACTGACAAATTGCAGC | -0.488 |
| TTAACAATCATCTGCTGGCAGT | -1.13 |
| TAAAATGAGAGCGCACAGCTGC | -0.945 |
| TAGCTTCGTCTTCAAAGCCTGC | -1.4 |
| TCATGCAGGAACACCTTGCGGT | 0.123 |
| ATTACTGACAAATTGCAGCATC | -0.795 |
| TTAGCTTCGTCTTCAAAGCCTG | -0.243 |
| TTCACAGCTCTCTTCTTCCTGG | 0.117 |

— the OligoGym collection
